According to PubChem BioAssay AID1159580 (chemical genetic matrix, 2015):
Values joined by “and” are separate entries in the source; they are usually repeats but may differ in a detail not shown here. Equal values may be shown once. The campaign covered roughly 5,500 compounds. About 2,000 (36%) were called active. Inconclusive results (about 18%) are left out. Rule as the data show it: active = normalized growth mostly below about 0.91 (no sharp cut-off); inconclusive = no clear call, values can overlap the other calls; inactive = mostly above about 0.92. The list shows a part of the results.

Assay: chemical genetic growth profiling, strain panel (AID 1159580);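 also: tested at 20 µM; growth read once vehicle control cultures reached saturation at 30 °C; 1 = growth at the plate median or of vehicle wells; lower values mean less growth of the strain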
Conditions: S. cerevisiae deletion strains, growth OD

Measured: normalized growth

c1ccc(CN(CC2=NCCN2)c2ccccc2)cc1
inactive: locus YAL013W, strain DEP1, stronger effect = lower value 1.01 | locus YAL021C, strain ccr4, stronger effect = lower value 0.973 | locus YAL026C, strain drs2, stronger effect = lower value 0.999 | locus YAL030W, strain snc1, stronger effect = lower value 1.01 | locus YBL061C, strain skt5, stronger effect = lower value 1.03 | locus YBR009C, strain hhf1, stronger effect = lower value 0.998 | locus YBR021W, strain FUR4, stronger effect = lower value 1.02 | locus YBR023C, strain chs3, stronger effect = lower value 1.02 | locus YBR171W, strain sec66, stronger effect = lower value 1.02 | locus YBR229C, strain ROT2, stronger effect = lower value 1 | locus YBR231C, strain swc5, stronger effect = lower value 0.999 | locus YBR279W, strain paf1, stronger effect = lower value 1.02 | locus YCL011C, strain gbp2, stronger effect = lower value 0.989 | locus YCL016C, strain dcc1, stronger effect = lower value 0.976 | locus YCL029C, strain bik1, stronger effect = lower value 1.01 | locus YCL069W, strain vba3, stronger effect = lower value 1.02 | locus YCR088W, strain abp1, stronger effect = lower value 1.01 | locus YDL005C, strain med2, stronger effect = lower value 1.01 | locus YDL035C, strain GPR1, stronger effect = lower value 1.02 | locus YDL040C, strain nat1, stronger effect = lower value 1.02 | locus YDL074C, strain BRE1, stronger effect = lower value 1.01 | locus YDL101C, strain DUN1, stronger effect = lower value 1.01 | locus YDL134C, strain PPH21, stronger effect = lower value 1.01 | locus YDL185W, strain tfp1, stronger effect = lower value 1 | locus YDL192W, strain arf1, stronger effect = lower value 1 | locus YDR001C, strain nth1, stronger effect = lower value 1.01 | locus YDR069C, strain doa4, stronger effect = lower value 1.02 | locus YDR101C, strain arx1, stronger effect = lower value 0.994 | locus YDR137W, strain rgp1, stronger effect = lower value 0.967 | locus YDR159W, strain sac3, stronger effect = lower value 1 | locus YDR162C, strain NBP2, stronger effect = lower value 1.03 | locus YDR195W, strain ref2 1.02 | locus YDR297W, strain sur2, stronger effect = lower value 1.01 | locus YDR318W, strain mcm21, stronger effect = lower value 0.992 | locus YDR334W, strain swr1, stronger effect = lower value 1.02 | locus YDR335W, strain msn5, stronger effect = lower value 1 | locus YDR388W, stronger effect = lower value 1.01 | locus YDR392W, strain spt3, stronger effect = lower value 0.961 | locus YDR502C, strain sam2, stronger effect = lower value 1 | locus YEL003W, strain gim4, stronger effect = lower value 1.03 | locus YEL037C, strain rad23, stronger effect = lower value 1.01 | locus YEL061C, strain CIN8 (second series), stronger effect = lower value 1.01 | locus YEL061C, strain CIN8, stronger effect = lower value 1.01 | locus YER015W, strain faa2, stronger effect = lower value 0.999 | locus YER016W, strain bim1, stronger effect = lower value 1.01 | locus YER110C, stronger effect = lower value 0.992 | locus YER111C, strain swi4, stronger effect = lower value 1.03 | locus YER155C, strain BEM2 (second series), stronger effect = lower value 1.04 | locus YER155C, strain BEM2, stronger effect = lower value 0.997 | locus YER167W, strain BCK2, stronger effect = lower value 1.01 | locus YFR010W, strain ubp6, stronger effect = lower value 1.02 | locus YGL078C, strain dbp3, stronger effect = lower value 0.997 | locus YGL086W, strain mad1, stronger effect = lower value 0.997 | locus YGL167C, strain pmr1, stronger effect = lower value 1.03 | locus YGL173C, strain kem1, stronger effect = lower value 1.03 | locus YGL227W, strain vid30, stronger effect = lower value 1.01 | locus YGL240W, strain doc1, stronger effect = lower value 1.04 | locus YGL248W, strain PDE1, stronger effect = lower value 1 | locus YGL253W, strain hxk2, stronger effect = lower value 1 | locus YGR135W, strain pre9, stronger effect = lower value 1 | locus YGR252W, strain gcn5, stronger effect = lower value 0.997 | locus YHR013C, strain ard1, stronger effect = lower value 0.972 | locus YHR027C, strain rpn1, stronger effect = lower value 1.02 | locus YHR030C, strain SLT2, stronger effect = lower value 1.01 and 1.02 | locus YHR079C, strain IRE1 (second series), stronger effect = lower value 0.995 | locus YHR079C, strain IRE1, stronger effect = lower value 1.03 | locus YHR094C, strain hxt1, stronger effect = lower value 1 | locus YHR129C, strain ARP1, stronger effect = lower value 1.01 | locus YHR142W, strain chs7, stronger effect = lower value 1 | locus YHR200W, strain rpn10, stronger effect = lower value 1.01 | locus YIL066C, strain RNR3, stronger effect = lower value 1.03 | locus YIL073C, strain SPO22, stronger effect = lower value 1 | locus YIL125W, strain kgd1, stronger effect = lower value 1 | locus YIR030C, strain dcg1, stronger effect = lower value 0.991 | locus YJL092W, strain hpr5, stronger effect = lower value 1.03 | locus YJL095W, strain BCK1 (second series), stronger effect = lower value 1.01 | locus YJL095W, strain BCK1, stronger effect = lower value 1.02 and 1.04 | locus YJL115W, strain asf1, stronger effect = lower value 0.999 | locus YJL129C, strain trk1, stronger effect = lower value 1.03 | locus YJL134W, strain LCB3, stronger effect = lower value 1.01 | locus YJL154C, strain vps35, stronger effect = lower value 1.01 | locus YJL164C, strain tpk1, stronger effect = lower value 0.974 | locus YJL166W, strain qcr8, stronger effect = lower value 1.03 | locus YJL168C, strain set2, stronger effect = lower value 0.993 | locus YJL187C, strain SWE1 (second series), stronger effect = lower value 1.01 | locus YJR043C, strain POL32, stronger effect = lower value 1.01 | locus YJR066W, strain TOR1, stronger effect = lower value 0.983 | locus YKL009W, strain mrt4, stronger effect = lower value 0.994 | locus YKL068W, stronger effect = lower value 1 | locus YKL085W, strain MDH1 (second series), stronger effect = lower value 1.01 | locus YKL085W, strain MDH1, stronger effect = lower value 1.01 | locus YKL160W, strain elf1, stronger effect = lower value 1.02 | locus YKR001C, strain vps1, stronger effect = lower value 0.997 | locus YKR026C, strain gcn3, stronger effect = lower value 0.97 | locus YKR091W, strain srl3, stronger effect = lower value 0.999 | locus YLL001W, strain dnm1, stronger effect = lower value 1.03 | locus YLL026W, stronger effect = lower value 1.02 | locus YLL041C, strain sdh2, stronger effect = lower value 1.01 | locus YLR027C, strain aat2, stronger effect = lower value 0.993 | locus YLR039C, strain RIC1, stronger effect = lower value 0.993 | locus YLR058C, strain SHM2, stronger effect = lower value 1.01 | locus YLR102C, strain apc9, stronger effect = lower value 0.998 | locus YLR113W, strain HOG1, stronger effect = lower value 1.04 | locus YLR221C, strain rsa3, stronger effect = lower value 1.01 | locus YLR258W, strain gsy2, stronger effect = lower value 0.992 | locus YLR262C, strain YPT6 (second series), stronger effect = lower value 1.01 | locus YLR262C, strain YPT6, stronger effect = lower value 1.04 | locus YLR268W, strain sec22, stronger effect = lower value 0.999 | locus YLR320W, strain mms22, stronger effect = lower value 0.982 | locus YLR330W, strain CHS5, stronger effect = lower value 1.01 | locus YLR342W, strain FKS1 (second series), stronger effect = lower value 1.03 | locus YLR342W, strain FKS1, stronger effect = lower value 1.02 | locus YLR357W, strain rsc2, stronger effect = lower value 1.03 | locus YLR370C, strain arc18, stronger effect = lower value 1 | locus YLR371W, strain rom2, stronger effect = lower value 1.01 | locus YLR384C, strain iki3, stronger effect = lower value 1.02 | locus YLR418C, strain cdc73, stronger effect = lower value 1.02 | locus YML016C, strain PPZ1, stronger effect = lower value 1 | locus YML032C, strain rad52, stronger effect = lower value 0.993 | locus YML120C, strain ndi1, stronger effect = lower value 1.03 | locus YML124C, strain tub3, stronger effect = lower value 0.992 | locus YMR058W, strain fet3, stronger effect = lower value 1.01 | locus YMR078C, strain ctf18, stronger effect = lower value 1 | locus YMR125W, strain sto1, stronger effect = lower value 1.01 | locus YMR129W, stronger effect = lower value 1.02 | locus YMR205C, strain PFK2, stronger effect = lower value 1.02 | locus YMR223W, strain ubp8, stronger effect = lower value 1 | locus YMR231W, strain pep5, stronger effect = lower value 1 | locus YMR307W, strain GAS1, stronger effect = lower value 1.08 | locus YNL067W, strain RPL9B, stronger effect = lower value 1.02 | locus YNL071W, strain lat1, stronger effect = lower value 0.999 | locus YNL183C, strain NPR1, stronger effect = lower value 0.975 | locus YNL209W, strain ssb2, stronger effect = lower value 0.996 | locus YNL233W, strain BNI4, stronger effect = lower value 1 | locus YNL248C, strain rpa49, stronger effect = lower value 0.987 | locus YNL250W, strain rad50, stronger effect = lower value 0.992 | locus YNL271C, strain bni1, stronger effect = lower value 0.995 | locus YNL298W, strain CLA4, stronger effect = lower value 1.01 | locus YNL307C, strain MCK1, stronger effect = lower value 1 | locus YNL322C, strain KRE1 (second series), stronger effect = lower value 1.01 | locus YNR049C, strain mso1, stronger effect = lower value 1.01 | locus YNR052C, strain pop2, stronger effect = lower value 0.996 | locus YOL012C, strain htz1 0.89 | locus YOL147C, strain pex11, stronger effect = lower value 1 | locus YOR001W, strain rrp6, stronger effect = lower value 1.02 | locus YOR061W, strain CKA2, stronger effect = lower value 1.01 | locus YOR069W, strain VPS5, stronger effect = lower value 1 | locus YOR070C, strain gyp1, stronger effect = lower value 1 | locus YOR080W, strain dia2, stronger effect = lower value 1.01 | locus YOR083W, strain WHI5, stronger effect = lower value 1.02 | locus YOR106W, strain vam3, stronger effect = lower value 1.03 | locus YOR136W, strain idh2, stronger effect = lower value 1 | locus YOR144C, strain elg1, stronger effect = lower value 0.998 | locus YOR184W, strain ser1, stronger effect = lower value 1.01 | locus YOR231W, strain MKK1, stronger effect = lower value 1.06 | locus YOR265W, strain rbl2, stronger effect = lower value 1.01 | locus YOR270C, strain vph1, stronger effect = lower value 0.988 | locus YOR290C, strain snf2, stronger effect = lower value 0.969 | locus YOR316C, strain cot1, stronger effect = lower value 1 | locus YPL051W, strain arl3, stronger effect = lower value 1.03 | locus YPL078C, strain atp4, stronger effect = lower value 1.04 | locus YPL106C, strain sse1, stronger effect = lower value 0.998 | locus YPL240C, strain hsp82, stronger effect = lower value 0.97 | locus YPL241C, strain CIN2, stronger effect = lower value 1.01 | locus YPL256C, strain CLN2, stronger effect = lower value 1.06 | locus YPR119W, strain clb2, stronger effect = lower value 0.991 | locus YPR141C, strain kar3, stronger effect = lower value 1 | locus YPR163C, strain tif3, stronger effect = lower value 1.01 | locus YPR167C, strain met16, stronger effect = lower value 0.996 | strain wtn01, stronger effect = lower value 0.99
